CF NFkB block: blocks PAF-induced NF-kB reporter in cystic fibrosis cells; KKLEB NF-kB-GFP reporter, GFP fluorescence overnight; inhibition, % at 5 µM; hit rate 0.86% among 360,000; AID 588850;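 active = at least 50% inhibition at 5 µM, scaled per plate between neutral and stimulator controls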;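 note: PAF is a Pseudomonas aeruginosa culture filtrate used as stimulus; plate controls were PAF-stimulated DMSO wells for no effect and unstimulated DMSO wells for full effect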
HIF-2a inh: HIF-2a inhibition; 786-0 RCC cells HIF-2a reporter, luciferase luminescence, overnight; inhibition, % at 18.8 µM; hit rate 0.72% among 360,000;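 active = inhibition of the luminescence signal of 40% or more relative to plate controls, in a single-dose primary screen at 18.75 µM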
Peg3 prom inh: Peg3 promoter activity inhibition; hit rate 1.7% among 360,000; HeLa PEG-Prom luciferase reporter, luminescence, overnight; AID 588405; inhibition, % at 20 µM;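 active = inhibition of at least 50% at 20 µM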
TWEAK-Fn14 inh: inhibitors of TWEAK-Fn14 interaction signaling. inhibition, % at 10 µM. TWEAK-stimulated Fn14 reporter cells, luciferase luminescence, 8 h. hit rate 2% among 360,000; in the data active = inhibition above about 50%
TROY NFkB inh: blocks TROY-dependent signaling in reporter cells; Q293 LMP1-TROYcd NF-kB luciferase reporter, 4 h; hit rate 0.98% among 360,000; inhibition, % at 10 µM;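 active = compounds whose plate-normalised and pattern-corrected inhibition of the luciferase reporter signal at the single screening dose is 50% or more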
KKLEB cytotox: counter-screen for CF NF-kB inhibitors: cytotoxicity; activity change (cytotoxicity), % at 5 µM; KKLEB CF airway cells viability, ATPlite luminescence, overnight; hits give low values; cells stimulated with P. aeruginosa culture filtrate; AID 602141; hit rate 0.36% among 360,000;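 active = corrected activity change at or below -50% at 5 µM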
Active calls of the source: *. Most compounds without a hit are left out; they make up all but 4% or so of the library.

Screening O=C(CNC(=O)c1ccc2ccccc2c1)NCc1ccccc1F returned CF NFkB block -2, HIF-2a inh -37, Peg3 prom inh -6, TWEAK-Fn14 inh -9, TROY NFkB inh 0 and KKLEB cytotox 1.
`O=C(NCc1cccnc1)c1cc(C2CCCCN2C(=O)OCCF)on1` (centres undefined) gave CF NFkB block -20, HIF-2a inh 7, Peg3 prom inh -7, TWEAK-Fn14 inh -4, TROY NFkB inh 4 and KKLEB cytotox 13.
For COc1ccc(-c2cc(C(=O)NN)[nH]n2)cc1 the results were CF NFkB block -5, HIF-2a inh 9, Peg3 prom inh -6, TWEAK-Fn14 inh 53*, TROY NFkB inh 41 and KKLEB cytotox 5.
`Cc1ccc2c(c1)c1c(n2CC(O)CNC2CCCCC2)CCCC1` (centres undefined) gave CF NFkB block 15, HIF-2a inh -13, Peg3 prom inh 102*, TWEAK-Fn14 inh -5, TROY NFkB inh -7 and KKLEB cytotox 1.
`NC(Cc1ccccc1)c1csc(Nc2ccc(C(=O)c3ccccc3)cc2)n1` (centres undefined) gave CF NFkB block 8, HIF-2a inh 4, Peg3 prom inh 66*, TWEAK-Fn14 inh -2, TROY NFkB inh 20 and KKLEB cytotox -19.
For Cc1cc(S(=O)(=O)ON2C(=O)c3ccccc3C2=O)ccc1F the results were CF NFkB block 8, HIF-2a inh 34, Peg3 prom inh 61*, TWEAK-Fn14 inh -1, TROY NFkB inh -1 and KKLEB cytotox -8.
`CC(NC(=O)C1CC(=O)N(c2ccc3c(c2)OCCO3)C1)c1ccccc1` (centres undefined) gave CF NFkB block -25, HIF-2a inh 9, Peg3 prom inh -30, TWEAK-Fn14 inh 12, TROY NFkB inh -4 and KKLEB cytotox 5.
For COc1ccc(N(C)C(=O)C2CCCN2S(=O)(=O)c2cccc3nsnc23)cc1 (centres undefined) the results were CF NFkB block 1, HIF-2a inh 7, Peg3 prom inh 12, TWEAK-Fn14 inh -10, TROY NFkB inh -7 and KKLEB cytotox 0.
Screening Cc1ccc(NC(=O)c2ncn(CC(=O)N[C@H](C)c3cccc4ccccc34)n2)cc1C returned CF NFkB block 15, HIF-2a inh -235, Peg3 prom inh -95, TWEAK-Fn14 inh -5, TROY NFkB inh -29 and KKLEB cytotox -17.
CCOC(=O)c1nc(Nc2ccc(Nc3ccccc3)cc2)c2ccccc2n1 was read as CF NFkB block -22, HIF-2a inh -42, Peg3 prom inh 44, TWEAK-Fn14 inh 43, TROY NFkB inh 54* and KKLEB cytotox 5.
`O=C1NC(CCO)C(=O)NC1CCO` (centres undefined) gave CF NFkB block -6, HIF-2a inh 7, Peg3 prom inh 7, TWEAK-Fn14 inh 10, TROY NFkB inh -12 and KKLEB cytotox -5.
`COc1ccc(/C=C(\CC(=O)O)c2nc3ccccc3s2)cc1O` gave CF NFkB block 6, HIF-2a inh 10, Peg3 prom inh 9, TWEAK-Fn14 inh 17, TROY NFkB inh -10 and KKLEB cytotox 6.
Cc1ccc([N+](=O)[O-])cc1N=Nc1c(-c2ccc([N+](=O)[O-])cc2)[nH]n(C(N)=S)c1=O was read as CF NFkB block -27, HIF-2a inh -29, Peg3 prom inh 48, TWEAK-Fn14 inh 81*, TROY NFkB inh 64* and KKLEB cytotox -44.
CCC1C(c2ccccc2)N(C)C(c2ccccc2)CC1(O)c1ccccc1 (centres undefined) was read as CF NFkB block 26, HIF-2a inh 33, Peg3 prom inh 35, TWEAK-Fn14 inh 9, TROY NFkB inh 2 and KKLEB cytotox 3.
CCOc1ccccc1N(CC(=O)NC1CCCC1)C(=O)CNC(=O)c1cccs1 was read as CF NFkB block -13, HIF-2a inh 12, Peg3 prom inh 1, TWEAK-Fn14 inh 7, TROY NFkB inh -7 and KKLEB cytotox 8.
For COC(=O)C[C@H]1CC[C@H](NC(=O)c2cccc(F)c2)[C@@H](CO)O1 the results were HIF-2a inh -14.
`COc1ccc(-c2nc3ccc(Br)cn3c2Cc2cccc(Cl)c2)cc1OC` gave CF NFkB block 22, HIF-2a inh -54, Peg3 prom inh 1, TWEAK-Fn14 inh -7, TROY NFkB inh 3 and KKLEB cytotox -18.
Screening COc1ccc(CCn2c(C)cc(C(=O)CCl)c2C)cc1OC returned CF NFkB block 11, HIF-2a inh 11, Peg3 prom inh 61*, TWEAK-Fn14 inh 4, TROY NFkB inh 12 and KKLEB cytotox -7.
`C1CCCCCC(NCCN2CCNCC2)CCCCC1` gave CF NFkB block 15, HIF-2a inh -1, Peg3 prom inh 101*, TWEAK-Fn14 inh -38, TROY NFkB inh 4 and KKLEB cytotox -11.
Screening COCCn1c(C)cc(C2=NNC(=Nc3ccccc3)SC2)c1C returned CF NFkB block -4, HIF-2a inh -98, Peg3 prom inh -120, TWEAK-Fn14 inh 76*, TROY NFkB inh 82* and KKLEB cytotox 2.
`O=C(Oc1ccc2ccccc2c1)c1ccco1` gave CF NFkB block 18, HIF-2a inh 12, Peg3 prom inh -11, TWEAK-Fn14 inh -8, TROY NFkB inh -4 and KKLEB cytotox -3.
`CCOC(=O)N1CCC(NC(=O)c2ccc3c(c2)N=C(CC)c2cc(C)ccc2S3)CC1` gave CF NFkB block 17, HIF-2a inh 19, Peg3 prom inh 34, TWEAK-Fn14 inh 17, TROY NFkB inh 23 and KKLEB cytotox 7.
`Cc1c(/C(O)=C2\C(=O)C(=O)N(CCCN(C)C)C2c2ccccc2)cnn1-c1ccccc1` (centres undefined) gave CF NFkB block 7, HIF-2a inh 20, Peg3 prom inh 10, TWEAK-Fn14 inh 82*, TROY NFkB inh 86* and KKLEB cytotox -12.
`COc1cc(-c2nc(-c3ccc4c(c3)-c3ccccc3S4(=O)=O)c(-c3ccccc3)[nH]2)cc(OC)c1O` gave CF NFkB block 16, HIF-2a inh -40, Peg3 prom inh -12, TWEAK-Fn14 inh 59*, TROY NFkB inh -9 and KKLEB cytotox 7.
CSCc1cc(C(=O)NC2CC2)c(N)s1 was read as HIF-2a inh -5.
O=C(C1=C(Nc2ccccc2)c2ccccc2S(=O)(=O)N1)c1ccccc1 was read as CF NFkB block -1, HIF-2a inh -11, Peg3 prom inh -1, TWEAK-Fn14 inh 74*, TROY NFkB inh 55* and KKLEB cytotox -2.
For CC(C)C(=O)NC(c1cccc([N+](=O)[O-])c1)c1c(O)ccc2ccccc12 (centres undefined) the results were CF NFkB block 5, HIF-2a inh -80, Peg3 prom inh -51, TWEAK-Fn14 inh -7, TROY NFkB inh 51* and KKLEB cytotox 5.
Screening COc1cc(CNCCNC(=O)c2nonc2N)ccc1OCc1ccc(Cl)cc1 returned CF NFkB block 11, HIF-2a inh -45, Peg3 prom inh 88*, TWEAK-Fn14 inh -61, TROY NFkB inh -18 and KKLEB cytotox -5.
For N=c1c2c(n(Cc3ccc(Cl)c(Cl)c3)c3c1CCC3)CCCC2 the results were CF NFkB block 38, HIF-2a inh 25, Peg3 prom inh 39, TWEAK-Fn14 inh 48, TROY NFkB inh 45 and KKLEB cytotox -17.

Compound activity (PubChem BioAssay)
